# Experimental data: the supplement of paper PMC8728848
# The entries come from a sample that favours the strongest signals as a whole.
# B1: Blon2468mut (Bifidobacterium longum) (protein)
# chain: MTFIKQMMPRYVASMTAGIVAAAMAATCAFAPVANADAVSPTQETIQSTGRHFMVYYRAWRDVTMKGVNTDLPDDNWISMYDIPYGVDVVNIFSYVPSGQEEQAQPFYDKLKSDYAPYLHSRGIKLVRGIDYTGVAVNGFRTFMKEQNKTESEATEADYDAYAKQVIDKYMISVGLDGLDIDMQAHPNDADVKISDNVIRALSKHIGPKSAKPDTTMFLYDTNGSYLNPFKNVAECFDYVAYQQYGSSSDRTARAAADYQPYIGNEFVPGLTFPEEGDMNNRWYDATEPYEESHFYQVASYVREHNLGGMFVYALDRDGRNYDEDLRRIVPSNLLWTKTAIAESEGMALDTAKTAANHYLDRMSLRQVIDDNAASADKARDMVGKAANLYETNKAVLGGDYGEGFSNTYDPTLEAGLLGIDISVLQQQIDKSSEIIGADTAESDAKTALRMARDAAIDGLTGKIYTADQVSAWSQALKAALDATVPVPTPDSTDQNGNRDKVTNHKVQGQPKQLSATGISTDIIVAVGVTLAIAGVALSLSRKLS
# Legend:
# Test in all cases: glycan array binding signal (z-score within array); higher = stronger binding
# Details in all cases: glycan notation: IUPAC condensed, linker removed
# [1] = target: Fuc(a1-2)Gal(b1-3)GlcNAc6S
# Summary of the method: (§1)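 The binding signal is a Z-score computed within each array. Data were drawn from 3228 arrays in the Consortium for Functional Glycomics database, restricted to those with a known protein sequence. Scores were averaged over arrays of the same protein sequence at different concentrations or buffers, and over linkers, and negative values can be taken as non-binding.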
# [2] = target: Fuc(a1-2)Gal(b1-3)[Fuc(a1-4)]GlcNAc(b1-2)Man(a1-3)[Fuc(a1-2)Gal(b1-3)[Fuc(a1-4)]GlcNAc(b1-2)Man(a1-6)]Man(b1-4)GlcNAc(b1-4)[Fuc(a1-6)]GlcNAc(b1-4)[Fuc(a1-6)]GlcNAc
# Summary of the method: as §1
# [3] = target: Fuc(a1-2)Gal(b1-4)GlcNAc(b1-2)Man(a1-3)[Fuc(a1-2)Gal(b1-4)GlcNAc(b1-2)Man(a1-6)]Man(b1-4)GlcNAc(b1-4)GlcNAc
# Summary of the method: as §1
# [4] = target: Fuc(a1-2)Gal(b1-4)GlcNAc(b1-2)[Fuc(a1-2)Gal(b1-4)GlcNAc(b1-4)]Man(a1-3)[Fuc(a1-2)Gal(b1-4)GlcNAc(b1-2)Man(a1-6)]Man(b1-4)GlcNAc(b1-4)GlcNAc
# Summary of the method: as §1
# [5] = target: Fuc(a1-2)Gal(b1-4)GlcNAc(b1-3)Gal(b1-4)GlcNAc(b1-2)Man(a1-3)[Fuc(a1-2)Gal(b1-4)GlcNAc(b1-3)Gal(b1-4)GlcNAc(b1-2)Man(a1-6)]Man(b1-4)GlcNAc(b1-4)GlcNAc
# Summary of the method: as §1
# [6] = target: Fuc(a1-2)Gal(b1-4)[Fuc(a1-3)]GlcNAc
# Summary of the method: as §1
# [7] = target: Fuc(a1-2)Gal(b1-4)[Fuc(a1-3)]GlcNAc(b1-2)[Fuc(a1-2)Gal(b1-4)[Fuc(a1-3)]GlcNAc(b1-4)]Man(a1-3)[Fuc(a1-2)Gal(b1-4)[Fuc(a1-3)]GlcNAc(b1-2)Man(a1-6)]Man(b1-4)GlcNAc(b1-4)GlcNAc
# Summary of the method: as §1
# [8] = target: Fuc(a1-2)Gal6S(b1-3)GlcNAc6S
# Summary of the method: as §1
# [9] = target: Fuc(a1-2)[Gal(a1-3)]Gal(b1-3)GlcNAc(b1-2)Man(a1-3)[Fuc(a1-2)[Gal(a1-3)]Gal(b1-3)GlcNAc(b1-2)Man(a1-6)]Man(b1-4)GlcNAc(b1-4)[Fuc(a1-6)]GlcNAc
# Summary of the method: as §1
# [10] = target: Fuc(a1-2)[Gal(a1-3)]Gal(b1-4)[Fuc(a1-3)]GlcNAc
# Summary of the method: as §1
# [11] = target: Fuc(a1-2)[GalNAc(a1-3)]Gal(b1-3)GlcNAc(b1-2)Man(a1-3)[Fuc(a1-2)[GalNAc(a1-3)]Gal(b1-3)GlcNAc(b1-2)Man(a1-6)]Man(b1-4)GlcNAc(b1-4)[Fuc(a1-6)]GlcNAc
# Summary of the method: as §1
# [12] = target: Fuc(a1-2)[GalNAc(a1-4)]Gal(b1-4)GlcNAc
# Summary of the method: as §1
# [13] = target: Fuc(a1-2)[GalNAc(b1-3)]Gal
# Summary of the method: as §1
# [14] = target: Fuc(a1-3)[Gal(b1-4)]GlcNAc(b1-2)Man
# Summary of the method: as §1
# [15] = target: Gal(a1-3)Gal(b1-3)GlcNAc(b1-2)Man
# Summary of the method: as §1
# [16] = target: Gal(a1-3)Gal(b1-4)[Fuc(a1-3)]GlcNAc
# Summary of the method: as §1
# [17] = target: Gal(a1-3)[Gal(a1-4)]Gal(b1-4)GlcNAc
# Summary of the method: as §1
# Gal(b1-3)GlcNAc = target: Gal(b1-3)GlcNAc
# Summary of the method: as §1
# Gal(b1-3)GlcNAc(b1-2)Man = target: Gal(b1-3)GlcNAc(b1-2)Man
# Summary of the method: as §1
# [18] = target: Gal(b1-3)GlcNAc(b1-2)Man(a1-3)[GlcNAc(b1-4)][Gal(b1-3)GlcNAc(b1-2)Man(a1-6)]Man(b1-4)GlcNAc(b1-4)GlcNAc
# Summary of the method: as §1
# [19] = target: Gal(b1-3)GlcNAc(b1-3)Gal(b1-4)GlcNAc(b1-2)Man(a1-3)[Gal(b1-3)GlcNAc(b1-3)Gal(b1-4)GlcNAc(b1-2)Man(a1-6)]Man(b1-4)GlcNAc(b1-4)GlcNAc
# Summary of the method: as §1
# [20] = target: Gal(b1-3)GlcNAc(b1-3)Gal(b1-4)GlcNAc(b1-2)[Gal(b1-3)GlcNAc(b1-3)Gal(b1-4)GlcNAc(b1-6)]Man(a1-6)[Gal(b1-3)GlcNAc(b1-3)Gal(b1-4)GlcNAc(b1-2)Man(a1-3)]Man(b1-4)GlcNAc(b1-4)[Fuc(a1-6)]GlcNAc
# Summary of the method: as §1
# [21] = target: Gal(b1-3)GlcNAc(b1-3)Gal(b1-4)GlcNAc(b1-3)Gal(b1-4)GlcNAc(b1-2)[Gal(b1-3)GlcNAc(b1-3)Gal(b1-4)GlcNAc(b1-3)Gal(b1-4)GlcNAc(b1-6)]Man(a1-6)[Gal(b1-3)GlcNAc(b1-3)Gal(b1-4)GlcNAc(b1-3)Gal(b1-4)GlcNAc(b1-2)Man(a1-3)]Man(b1-4)GlcNAc(b1-4)[Fuc(a1-6)]GlcNAc
# Summary of the method: as §1
# [22] = target: Gal(b1-3)[Fuc(a1-4)]GlcNAc(b1-6)GalNAc
# Summary of the method: as §1
# [23] = target: Gal(b1-4)GlcNAc(b1-2)Man(a1-6)[GlcNAc(b1-2)Man(a1-3)]Man(b1-4)GlcNAc(b1-4)GlcNAc
# Summary of the method: as §1
# [24] = target: Gal(b1-4)GlcNAc(b1-3)Gal(b1-4)GlcNAc(b1-3)Gal(b1-4)GlcNAc(b1-3)Gal(b1-4)GlcNAc(b1-3)Gal(b1-4)GlcNAc(b1-2)Man(a1-3)[Gal(b1-4)GlcNAc(b1-3)Gal(b1-4)GlcNAc(b1-3)Gal(b1-4)GlcNAc(b1-3)Gal(b1-4)GlcNAc(b1-3)Gal(b1-4)GlcNAc(b1-2)Man(a1-6)]Man(b1-4)GlcNAc(b1-4)[Fuc(a1-6)]GlcNAc
# Summary of the method: as §1
# [25] = target: Gal3S(b1-4)[Fuc(a1-3)]Glc6S
# Summary of the method: as §1
# Gal6P(b1-4)GlcNAc = target: Gal6P(b1-4)GlcNAc
# Summary of the method: as §1
binder,measurement,setting,value
B1,glycan array binding signal (z-score),[1],-0.052
same,glycan array binding signal (z-score),[2],-0.074
same,glycan array binding signal (z-score),[3],-0.068
same,glycan array binding signal (z-score),[4],-0.045
same,glycan array binding signal (z-score),[5],0.003
same,glycan array binding signal (z-score),[6],-0.065
same,glycan array binding signal (z-score),[7],-0.036
same,glycan array binding signal (z-score),[8],0.078
same,glycan array binding signal (z-score),[9],-0.055
same,glycan array binding signal (z-score),[10],-0.049
same,glycan array binding signal (z-score),[11],-0.036
same,glycan array binding signal (z-score),[12],-0.021
same,glycan array binding signal (z-score),[13],-0.061
same,glycan array binding signal (z-score),[14],-0.022
same,glycan array binding signal (z-score),[15],-0.087
same,glycan array binding signal (z-score),[16],-0.083
same,glycan array binding signal (z-score),[17],0.009
same,glycan array binding signal (z-score),Gal(b1-3)GlcNAc,-0.068
same,glycan array binding signal (z-score),Gal(b1-3)GlcNAc(b1-2)Man,-0.078
same,glycan array binding signal (z-score),[18],-0.042
same,glycan array binding signal (z-score),[19],-0.09
same,glycan array binding signal (z-score),[20],0.03
same,glycan array binding signal (z-score),[21],0.124
same,glycan array binding signal (z-score),[22],-0.056
same,glycan array binding signal (z-score),[23],-0.055
same,glycan array binding signal (z-score),[24],-0.046
same,glycan array binding signal (z-score),[25],0.006
same,glycan array binding signal (z-score),Gal6P(b1-4)GlcNAc,-0.066
